Test results as given in publication PMC7862700, “An all-to-all approach to the identification of sequence-specific readers for epigenetic DNA modifications on cytosine”.

What was measured:
Experiment in all cases: DAPPL (digital affinity profiling via proximity ligation, sequencing); 10 mM Tris-HCl pH 7.5, 50 mM NaCl, 1 mM DTT, 4% glycerol, room temperature, 30 min; GST-TFs on glutathione beads, 16-mer random dsDNA library, 0.1% formaldehyde crosslink after washing; high values mean tight binding
[1] = target: T1, FEV (Homo sapiens, UniProt Q99581 1-238); settings: protein: recombinant; tags: N-terminal GST; dsDNA, one strand shown
T1 sequence: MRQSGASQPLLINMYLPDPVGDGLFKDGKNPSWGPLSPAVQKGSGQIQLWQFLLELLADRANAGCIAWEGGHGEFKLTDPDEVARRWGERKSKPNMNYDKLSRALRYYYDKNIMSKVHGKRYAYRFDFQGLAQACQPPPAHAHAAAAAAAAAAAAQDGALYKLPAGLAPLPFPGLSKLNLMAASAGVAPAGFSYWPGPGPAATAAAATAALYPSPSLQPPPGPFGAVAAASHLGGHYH
Procedure, shortened: (§1)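 Binding signal is given per hexamer as its read frequency for a factor divided by its frequency in the tag-only sample. GST-fused human transcription factors were expressed in yeast, captured on glutathione beads, barcoded with DNA and pooled with that sample, then incubated with 200 nmole of a 16-mer random double-stranded DNA library in Tris/NaCl/DTT/glycerol buffer for 30 min at room temperature. The pools were then washed, crosslinked, proximity-ligated, amplified by PCR and sequenced on an Illumina NextSeq500.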

[2] = target: ETV5 (Homo sapiens, UniProt P41161 1-510); settings: protein: recombinant; tags: N-terminal GST; dsDNA, one strand shown
Sequence of ETV5 (P41161 whole entry): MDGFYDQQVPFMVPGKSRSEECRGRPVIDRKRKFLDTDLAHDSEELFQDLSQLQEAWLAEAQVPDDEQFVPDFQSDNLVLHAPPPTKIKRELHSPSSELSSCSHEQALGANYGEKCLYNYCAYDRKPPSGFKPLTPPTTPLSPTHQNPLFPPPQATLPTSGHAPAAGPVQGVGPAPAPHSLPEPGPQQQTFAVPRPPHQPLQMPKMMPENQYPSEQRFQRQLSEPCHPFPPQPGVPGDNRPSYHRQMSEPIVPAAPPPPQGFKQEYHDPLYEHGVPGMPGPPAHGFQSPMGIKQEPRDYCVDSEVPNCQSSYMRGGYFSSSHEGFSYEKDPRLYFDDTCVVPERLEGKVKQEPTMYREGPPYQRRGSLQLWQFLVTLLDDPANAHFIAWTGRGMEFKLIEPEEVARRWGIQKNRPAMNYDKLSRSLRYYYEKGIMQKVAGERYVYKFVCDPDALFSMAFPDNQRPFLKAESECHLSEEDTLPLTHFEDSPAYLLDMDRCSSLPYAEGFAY
Procedure, shortened: as §1

[3] = target: HSF1 (Homo sapiens, UniProt Q00613 1-529); settings: protein: recombinant; tags: N-terminal GST; chain copies: 3; dsDNA, one strand shown
Sequence of HSF1 (Q00613 whole entry): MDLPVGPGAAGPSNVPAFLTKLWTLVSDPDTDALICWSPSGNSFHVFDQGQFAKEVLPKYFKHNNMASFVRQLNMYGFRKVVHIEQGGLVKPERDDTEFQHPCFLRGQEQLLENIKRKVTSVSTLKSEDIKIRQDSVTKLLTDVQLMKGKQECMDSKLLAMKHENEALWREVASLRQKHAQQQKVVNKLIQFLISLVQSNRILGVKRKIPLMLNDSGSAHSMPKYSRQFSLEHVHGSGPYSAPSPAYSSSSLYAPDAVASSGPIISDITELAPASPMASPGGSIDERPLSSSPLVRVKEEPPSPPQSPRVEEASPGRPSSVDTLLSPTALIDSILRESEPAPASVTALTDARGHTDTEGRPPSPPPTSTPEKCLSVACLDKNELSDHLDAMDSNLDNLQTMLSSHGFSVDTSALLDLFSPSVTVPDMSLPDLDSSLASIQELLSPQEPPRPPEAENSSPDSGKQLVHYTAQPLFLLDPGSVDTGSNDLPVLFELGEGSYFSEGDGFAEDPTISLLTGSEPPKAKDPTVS
Procedure, shortened: as §1

[4] = target: T2, SPIC (Homo sapiens, UniProt Q8N5J4 1-248); settings: protein: recombinant; tags: N-terminal GST; dsDNA, one strand shown
T2 sequence: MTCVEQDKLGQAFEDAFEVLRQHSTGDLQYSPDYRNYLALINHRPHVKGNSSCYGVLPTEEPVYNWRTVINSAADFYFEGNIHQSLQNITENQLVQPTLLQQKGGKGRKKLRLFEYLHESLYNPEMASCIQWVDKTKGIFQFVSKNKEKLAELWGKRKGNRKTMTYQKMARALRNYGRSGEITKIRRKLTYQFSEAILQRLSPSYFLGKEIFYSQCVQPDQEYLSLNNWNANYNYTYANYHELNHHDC
Procedure, shortened: as §1

[5] = target: ELF4 (Homo sapiens, UniProt Q99607 1-663); settings: protein: recombinant; tags: N-terminal GST; dsDNA, one strand shown
Sequence of ELF4 (Q99607 whole entry): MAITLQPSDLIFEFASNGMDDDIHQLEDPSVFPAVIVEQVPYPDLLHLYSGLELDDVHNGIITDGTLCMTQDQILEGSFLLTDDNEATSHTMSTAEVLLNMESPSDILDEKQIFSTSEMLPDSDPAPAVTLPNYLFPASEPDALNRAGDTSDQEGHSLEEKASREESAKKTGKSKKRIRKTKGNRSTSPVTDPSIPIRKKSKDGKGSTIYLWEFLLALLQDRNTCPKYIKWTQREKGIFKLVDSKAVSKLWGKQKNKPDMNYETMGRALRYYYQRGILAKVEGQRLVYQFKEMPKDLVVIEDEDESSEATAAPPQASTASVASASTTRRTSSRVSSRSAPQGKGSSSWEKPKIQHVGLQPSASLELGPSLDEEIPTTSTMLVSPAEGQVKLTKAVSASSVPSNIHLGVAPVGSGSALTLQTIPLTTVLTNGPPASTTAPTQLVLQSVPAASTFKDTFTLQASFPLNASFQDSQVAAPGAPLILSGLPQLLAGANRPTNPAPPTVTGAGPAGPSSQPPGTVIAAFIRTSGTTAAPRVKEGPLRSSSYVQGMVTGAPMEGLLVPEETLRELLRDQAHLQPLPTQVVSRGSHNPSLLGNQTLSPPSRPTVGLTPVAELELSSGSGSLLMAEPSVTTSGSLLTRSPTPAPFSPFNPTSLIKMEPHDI
Procedure, shortened: as §1

[6] = target: T3, ELK4 (Homo sapiens, UniProt P28324-2 1-405); settings: protein: recombinant; tags: N-terminal GST; dsDNA, one strand shown
T3 sequence: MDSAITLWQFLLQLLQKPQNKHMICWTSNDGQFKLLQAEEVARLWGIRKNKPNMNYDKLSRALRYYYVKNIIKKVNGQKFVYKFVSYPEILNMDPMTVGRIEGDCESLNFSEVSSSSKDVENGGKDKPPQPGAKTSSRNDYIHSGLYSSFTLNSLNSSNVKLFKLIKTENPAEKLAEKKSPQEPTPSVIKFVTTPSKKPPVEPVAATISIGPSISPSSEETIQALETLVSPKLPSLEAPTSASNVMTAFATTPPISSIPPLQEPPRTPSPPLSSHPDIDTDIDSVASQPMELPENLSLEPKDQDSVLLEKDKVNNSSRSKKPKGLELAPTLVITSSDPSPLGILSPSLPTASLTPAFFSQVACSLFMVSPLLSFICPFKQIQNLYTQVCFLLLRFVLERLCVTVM
Procedure, shortened: as §1

[7] = target: T4, ETV2 (Homo sapiens, UniProt O00321 1-342); settings: protein: recombinant; tags: N-terminal GST; dsDNA, one strand shown
T4 sequence: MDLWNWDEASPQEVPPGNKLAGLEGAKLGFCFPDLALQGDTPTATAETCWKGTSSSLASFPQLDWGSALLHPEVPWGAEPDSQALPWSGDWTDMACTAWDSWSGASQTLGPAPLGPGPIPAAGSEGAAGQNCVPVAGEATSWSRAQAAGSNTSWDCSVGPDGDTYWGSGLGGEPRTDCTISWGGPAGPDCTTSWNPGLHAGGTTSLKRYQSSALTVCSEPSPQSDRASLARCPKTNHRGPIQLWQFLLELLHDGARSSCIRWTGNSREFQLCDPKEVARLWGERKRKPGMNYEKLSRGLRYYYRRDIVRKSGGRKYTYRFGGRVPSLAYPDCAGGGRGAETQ
Procedure, shortened: as §1

[8] = target: T5, ELF3 (Homo sapiens, UniProt P78545 1-371); settings: protein: recombinant; tags: N-terminal GST; dsDNA, one strand shown
T5 sequence: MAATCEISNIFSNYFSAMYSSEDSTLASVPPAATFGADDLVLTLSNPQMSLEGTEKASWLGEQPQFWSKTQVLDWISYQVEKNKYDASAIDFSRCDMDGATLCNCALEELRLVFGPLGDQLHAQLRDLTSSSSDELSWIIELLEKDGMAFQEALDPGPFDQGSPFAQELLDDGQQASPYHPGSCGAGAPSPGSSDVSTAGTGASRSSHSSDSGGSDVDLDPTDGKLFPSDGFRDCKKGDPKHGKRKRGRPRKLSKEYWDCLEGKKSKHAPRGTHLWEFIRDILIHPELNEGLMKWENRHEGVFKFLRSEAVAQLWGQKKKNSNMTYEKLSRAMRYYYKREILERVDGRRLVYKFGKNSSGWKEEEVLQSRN
Procedure, shortened: as §1

[9] = target: CRX (Homo sapiens, UniProt O43186 1-299); settings: protein: recombinant; tags: N-terminal GST; dsDNA, one strand shown
Sequence of CRX (O43186 whole entry): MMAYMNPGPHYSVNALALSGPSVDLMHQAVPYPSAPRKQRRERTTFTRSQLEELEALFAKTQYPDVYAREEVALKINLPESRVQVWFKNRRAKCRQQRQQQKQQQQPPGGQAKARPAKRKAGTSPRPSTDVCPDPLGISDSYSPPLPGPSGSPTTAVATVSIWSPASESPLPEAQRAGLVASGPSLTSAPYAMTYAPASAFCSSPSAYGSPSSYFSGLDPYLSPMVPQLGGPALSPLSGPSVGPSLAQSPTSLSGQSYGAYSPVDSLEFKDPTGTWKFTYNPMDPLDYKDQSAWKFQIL
Procedure, shortened: as §1

[10] = target: ETV1 (Homo sapiens, UniProt P50549 1-477); settings: protein: recombinant; tags: N-terminal GST; dsDNA, one strand shown
Sequence of ETV1 (P50549 whole entry): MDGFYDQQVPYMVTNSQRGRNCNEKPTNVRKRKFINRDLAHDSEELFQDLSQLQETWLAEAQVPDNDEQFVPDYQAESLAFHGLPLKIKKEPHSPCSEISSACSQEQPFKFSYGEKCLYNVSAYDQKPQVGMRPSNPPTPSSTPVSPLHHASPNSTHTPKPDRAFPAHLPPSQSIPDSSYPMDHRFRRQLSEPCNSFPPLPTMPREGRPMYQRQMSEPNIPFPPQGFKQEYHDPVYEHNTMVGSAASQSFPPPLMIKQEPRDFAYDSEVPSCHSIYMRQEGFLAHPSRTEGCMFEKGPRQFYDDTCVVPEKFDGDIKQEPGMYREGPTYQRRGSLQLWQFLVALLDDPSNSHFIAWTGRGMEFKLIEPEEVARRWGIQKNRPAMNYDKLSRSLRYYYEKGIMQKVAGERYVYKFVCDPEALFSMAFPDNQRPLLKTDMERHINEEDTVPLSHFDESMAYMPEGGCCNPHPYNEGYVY
Procedure, shortened: as §1

[11] = target: T6, ERF (Homo sapiens, UniProt P50548 1-548); settings: protein: recombinant; tags: N-terminal GST; dsDNA, one strand shown
T6 sequence: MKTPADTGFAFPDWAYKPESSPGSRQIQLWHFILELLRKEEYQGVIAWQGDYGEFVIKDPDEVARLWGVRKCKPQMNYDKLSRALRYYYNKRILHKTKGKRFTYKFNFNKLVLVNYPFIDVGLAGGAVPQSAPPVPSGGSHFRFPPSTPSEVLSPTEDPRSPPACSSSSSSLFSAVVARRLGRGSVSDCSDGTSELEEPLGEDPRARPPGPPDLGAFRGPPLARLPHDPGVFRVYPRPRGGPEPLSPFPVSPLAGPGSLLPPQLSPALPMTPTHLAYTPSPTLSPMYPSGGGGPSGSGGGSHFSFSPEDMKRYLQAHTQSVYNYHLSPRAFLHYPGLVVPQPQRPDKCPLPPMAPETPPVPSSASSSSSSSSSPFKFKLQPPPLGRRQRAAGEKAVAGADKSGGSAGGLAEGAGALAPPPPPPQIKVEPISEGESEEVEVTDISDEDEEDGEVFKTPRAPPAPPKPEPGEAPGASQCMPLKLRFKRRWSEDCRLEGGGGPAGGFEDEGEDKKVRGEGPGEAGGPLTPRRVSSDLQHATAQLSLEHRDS
Procedure, shortened: as §1

[12] = target: T7, ETV3L (Homo sapiens, UniProt Q6ZN32 1-361); settings: protein: recombinant; tags: N-terminal GST; dsDNA, one strand shown
T7 sequence: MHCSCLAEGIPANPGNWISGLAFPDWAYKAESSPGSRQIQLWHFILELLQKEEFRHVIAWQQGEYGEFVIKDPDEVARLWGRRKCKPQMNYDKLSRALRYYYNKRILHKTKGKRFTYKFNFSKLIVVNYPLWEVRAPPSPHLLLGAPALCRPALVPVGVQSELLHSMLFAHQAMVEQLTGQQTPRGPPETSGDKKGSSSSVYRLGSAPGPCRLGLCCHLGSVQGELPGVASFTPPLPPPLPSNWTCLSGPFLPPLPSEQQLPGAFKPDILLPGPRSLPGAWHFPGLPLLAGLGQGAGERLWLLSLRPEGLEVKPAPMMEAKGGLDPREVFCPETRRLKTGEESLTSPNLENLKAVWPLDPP
Procedure, shortened: as §1

[13] = target: T8, ETS2 (Homo sapiens, UniProt P15036 1-469); settings: protein: recombinant; tags: N-terminal GST; dsDNA, one strand shown
T8 sequence: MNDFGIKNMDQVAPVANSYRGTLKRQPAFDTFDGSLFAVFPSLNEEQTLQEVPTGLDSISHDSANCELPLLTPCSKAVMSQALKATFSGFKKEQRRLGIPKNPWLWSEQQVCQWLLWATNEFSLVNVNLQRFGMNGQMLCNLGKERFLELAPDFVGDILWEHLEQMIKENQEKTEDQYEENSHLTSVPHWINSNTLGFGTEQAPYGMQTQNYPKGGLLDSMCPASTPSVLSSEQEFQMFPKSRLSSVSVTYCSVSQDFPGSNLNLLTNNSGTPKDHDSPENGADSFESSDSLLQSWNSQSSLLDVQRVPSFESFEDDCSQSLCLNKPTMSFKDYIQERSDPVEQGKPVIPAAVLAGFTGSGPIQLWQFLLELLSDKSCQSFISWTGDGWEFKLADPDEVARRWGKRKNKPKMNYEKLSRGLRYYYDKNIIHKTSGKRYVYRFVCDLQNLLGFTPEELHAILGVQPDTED
Procedure, shortened: as §1

[14] = target: T9, SPDEF (Homo sapiens, UniProt O95238 1-335); settings: protein: recombinant; tags: N-terminal GST; dsDNA, one strand shown
T9 sequence: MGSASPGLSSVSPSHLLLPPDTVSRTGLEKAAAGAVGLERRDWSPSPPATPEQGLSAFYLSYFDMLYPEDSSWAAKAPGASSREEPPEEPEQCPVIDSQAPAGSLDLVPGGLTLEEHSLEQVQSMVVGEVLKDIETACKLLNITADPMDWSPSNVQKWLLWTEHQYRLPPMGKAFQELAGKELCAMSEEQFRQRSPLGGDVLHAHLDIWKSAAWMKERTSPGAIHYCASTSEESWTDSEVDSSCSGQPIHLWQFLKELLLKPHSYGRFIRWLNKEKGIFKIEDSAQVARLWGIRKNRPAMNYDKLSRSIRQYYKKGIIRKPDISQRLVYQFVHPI
Procedure, shortened: as §1

[15] = target: T10, ETV7 (Homo sapiens, UniProt Q9Y603 1-341); settings: protein: recombinant; tags: N-terminal GST; dsDNA, one strand shown
T10 sequence: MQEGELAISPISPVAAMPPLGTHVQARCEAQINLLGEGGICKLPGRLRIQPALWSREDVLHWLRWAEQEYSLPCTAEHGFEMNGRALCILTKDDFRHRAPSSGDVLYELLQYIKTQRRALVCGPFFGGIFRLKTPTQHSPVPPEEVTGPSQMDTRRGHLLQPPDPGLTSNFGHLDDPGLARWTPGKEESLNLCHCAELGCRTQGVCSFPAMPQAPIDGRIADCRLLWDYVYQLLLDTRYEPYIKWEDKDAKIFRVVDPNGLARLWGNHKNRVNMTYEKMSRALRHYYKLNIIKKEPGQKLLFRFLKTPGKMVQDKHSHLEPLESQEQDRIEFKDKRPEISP
Procedure, shortened: as §1

[16] = target: T11, ELF5 (Homo sapiens, UniProt Q9UKW6-2 1-255); settings: protein: recombinant; tags: N-terminal GST; dsDNA, one strand shown
T11 sequence: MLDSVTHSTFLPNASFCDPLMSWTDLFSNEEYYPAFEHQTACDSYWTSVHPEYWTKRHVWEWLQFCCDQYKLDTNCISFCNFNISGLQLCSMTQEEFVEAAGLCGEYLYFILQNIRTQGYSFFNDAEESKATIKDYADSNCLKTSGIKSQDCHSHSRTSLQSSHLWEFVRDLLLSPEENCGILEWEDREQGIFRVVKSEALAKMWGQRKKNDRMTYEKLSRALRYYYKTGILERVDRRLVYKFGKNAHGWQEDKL
Procedure, shortened: as §1

[17] = target: T12, ETV3 (Homo sapiens, UniProt P41162-2 1-143); settings: protein: recombinant; tags: N-terminal GST; dsDNA, one strand shown
T12 sequence: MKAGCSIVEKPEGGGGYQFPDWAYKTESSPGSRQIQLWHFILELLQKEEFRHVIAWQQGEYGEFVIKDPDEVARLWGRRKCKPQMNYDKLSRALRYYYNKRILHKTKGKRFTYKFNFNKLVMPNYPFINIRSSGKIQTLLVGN
Procedure, shortened: as §1

[18] = target: ETV6 (Homo sapiens, UniProt P41212 1-452); settings: protein: recombinant; tags: N-terminal GST; dsDNA, one strand shown
Sequence of ETV6 (P41212 whole entry): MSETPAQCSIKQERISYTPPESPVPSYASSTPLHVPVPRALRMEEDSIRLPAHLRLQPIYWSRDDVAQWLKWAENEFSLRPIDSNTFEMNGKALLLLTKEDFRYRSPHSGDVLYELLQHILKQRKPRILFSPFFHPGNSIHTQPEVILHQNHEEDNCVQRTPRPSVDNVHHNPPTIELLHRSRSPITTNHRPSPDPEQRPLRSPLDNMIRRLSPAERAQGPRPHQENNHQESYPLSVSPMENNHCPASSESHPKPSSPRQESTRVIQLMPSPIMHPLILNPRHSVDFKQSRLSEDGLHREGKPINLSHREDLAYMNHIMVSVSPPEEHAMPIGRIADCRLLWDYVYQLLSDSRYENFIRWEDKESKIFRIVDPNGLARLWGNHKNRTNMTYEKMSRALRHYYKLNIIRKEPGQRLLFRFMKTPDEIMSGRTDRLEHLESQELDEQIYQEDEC
Procedure, shortened: as §1

## ACGAAA
[1]
  binding signal: 1.15 fold enrichment (6-mer frequency, TF over GST control)
[2]
  binding signal: 1.15 fold enrichment (6-mer frequency, TF over GST control)
[3]
  binding signal: 1.44 fold enrichment (6-mer frequency, TF over GST control)
[4]
  binding signal: 1.02 fold enrichment (6-mer frequency, TF over GST control)
[5]
  binding signal: 1.16 fold enrichment (6-mer frequency, TF over GST control)
[6]
  binding signal: 1.24 fold enrichment (6-mer frequency, TF over GST control)
[7]
  binding signal: 1.13 fold enrichment (6-mer frequency, TF over GST control)
[8]
  binding signal: 1.19 fold enrichment (6-mer frequency, TF over GST control)
[9]
  binding signal: 1.09 fold enrichment (6-mer frequency, TF over GST control)
[10]
  binding signal: 1.12 fold enrichment (6-mer frequency, TF over GST control)
[11]
  binding signal: 1.34 fold enrichment (6-mer frequency, TF over GST control)
[12]
  binding signal: 1.13 fold enrichment (6-mer frequency, TF over GST control)
[13]
  binding signal: 1.15 fold enrichment (6-mer frequency, TF over GST control)
[14]
  binding signal: 1.18 fold enrichment (6-mer frequency, TF over GST control)
[15]
  binding signal: 1.23 fold enrichment (6-mer frequency, TF over GST control)
[16]
  binding signal: 1.09 fold enrichment (6-mer frequency, TF over GST control)
[17]
  binding signal: 1.03 fold enrichment (6-mer frequency, TF over GST control)
[18]
  binding signal: 1.13 fold enrichment (6-mer frequency, TF over GST control)
